From PubChem BioAssay (NCI) come the findings set out here.

About 83,000 compounds went through this panel and 20% of them were active in at least one assay; those are over-represented in the sample as a whole.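 96-well plates, one dose, 48 hours. Percent growth reported; active if below 10.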 A number with no mark means an inactive call. Active and inactive are the calls of the source.

Holding throughout (experiment): NCI-60 one-dose screen, 48 h (100 = growth as untreated, 0 = no growth, -100 = all killed)
Test [1] has as its system HCT-15 colon. Particulars: 10 µM unless noted.
For test [2], the system named is HT29 colon. The following applies: 10 µM unless noted.
The test system of test [3] is SNB-75 CNS. Particulars: 10 µM unless noted.
The subject of test [4] is SNB-19 CNS. Particulars: 10 µM unless noted.
Test [5] concerns U251 CNS. Particulars: 10 µM unless noted.
In test [6] the test system is PC-3 prostate. Particulars: 10 µM unless noted.
Test [7] has as its system SK-MEL-5 melanoma. Particulars: 10 µM unless noted.
Test [8] deals with UACC-62 melanoma. Particulars: 10 µM unless noted.
Test [9] deals with LOX IMVI melanoma. The following applies: 10 µM unless noted.
In test [10] the test system is SK-MEL-28 melanoma. Particulars: 10 µM unless noted.
In test [11] the test system is SK-MEL-2 melanoma. The following applies: 10 µM unless noted.
Test [12] has as its system EKVX NSCLC. Particulars: 10 µM.
The subject of test [13] is SN12C renal. Particulars: 10 µM unless noted.
Test [14] has as its system UO-31 renal. Particulars: 10 µM unless noted.
The test system of test [15] is TK-10 renal. Particulars: 10 µM unless noted.
For test [16], the system named is ACHN renal. Particulars: 10 µM unless noted.
Test [17] has as its system A498 renal. Particulars: 10 µM unless noted.
Test [18] deals with CCRF-CEM leukemia. The following applies: 10 µM.
The subject of test [19] is MOLT-4 leukemia. The following applies: 10 µM unless noted.

For `COc1ccc(C2=NN(C(=O)c3cc(-c4ccc(C)cc4)nc4ccccc34)C(c3cc(-c4ccccc4)nn3-c3ccccc3)C2)cc1` (centres undefined), the growth was 82.6% in [1]; 105% in test [2]; 88.3% in [3]; 83% in test [4]; 85.3% in [5]; 74.7% in test [6]. The growth is 97.8% in [7]; 83.5% in [8]; 80.6% in [9]; 93.8% in test [10]; 94.9% in test [11]; 99.6% in test [12]. For the same molecule, the growth in test [13] is 97.7%; in [14] it was 79.8%; in test [15], 113%; in [16], 98.6%; in [17], 91%; in test [18], 81.5%. In addition, the growth in test [19] was 84.7%.
Regarding `NC(N)=N/N=C/c1cccc(Br)c1`, the growth is 105% in test [1]; 103% in [2]; 92.3% in test [3]; 101% in test [4]; 110% in [5]; 90.1% in test [6]. Also, the growth is 84.7% in test [7]; 107% in test [8]; 89.6% in [9]; 112% in test [10]; 103% in test [11]; 103% in test [12]. Further, the growth in test [13] was 101%; in test [14], 79.5%; in test [15], 100%; in [16], 108%; in [18], 101%; in [19], 91.2%.
Turning to `O=C(/C=C1\C(=O)N(Cc2ccccc2)c2ccccc21)c1ccc(OCCN2CCCCC2)cc1`, the growth was -49.9% (active) in test [1]; -58% (active) in test [2]; 78.7% in [3]; 88.1% in [4]; 50.7% in test [5]; 56.9% in test [6]. For the same molecule, the growth was 94.9% in test [7]; 69.5% in test [8]; -37.2% (active) in test [9]; 96.9% in [10]; 88.6% in [11]; 64.2% in [12]. The growth in [13] was 0.718% (active); in test [14] it was -25.9% (active); in test [15], 40.3%; in [16], -25.4% (active); in [17], 68.4%; in [18], 1.17% (active). In addition, in test [19], the growth is 9.65% (active).
Take `O=C(CCCC(=O)Nc1ccc(Cn2nnc3cc(Cl)c(Cl)cc32)cc1)Nc1ccc(CN2N=NC3C=C(Cl)C(Cl)=CC32)cc1` (centres undefined): the growth was 97.3% in test [1]; 86.5% in [2]; 70.3% in test [3]; 86.2% in test [4]; 84.2% in test [5]; 60.2% in test [6]. Moreover, the growth in test [7] is 89.8%; in test [8], 62.3%; in test [9], 78.8%; in test [10] it was 103%; in test [11], 87.7%; in test [12], 75.6%. Moreover, the growth in test [13] was 89.9%; in test [14], 50.4%; in [15], 107%; in test [16] it was 83.8%; in test [17], 78.3%; in test [18], 68.1%. In addition, the growth in [19] was 83.2%.
Regarding `O=c1oc2ccc3ccccc3c2cc1-c1ccnc2[nH]c(=S)[nH]c(=O)c12`, the growth in test [1] was 105%; in [2] it was 95.3%; in test [3], 98.9%; in test [4], 95%; in test [5], 98.5%; in test [6], 93%. Moreover, the growth in test [7] was 97.8%; in [8] it was 88.2%; in test [9], 93.1%; in [10], 105%; in test [11], 104%; in test [12], 101%. The growth in test [13] is 93.1%; in [14], 66.5%; in [15], 143%; in test [16], 107%; in test [17], 107%; in test [18] it was 82.6%. The growth in [19] was 87.4%.
On to `[2H]c1nc(=Nc2cc(NC(=O)C=C)c(N(C)CCN(C)C)cc2OC)[nH]c(-c2cn(C([2H])([2H])[2H])c3ccccc23)c1[2H]`, for which the growth was 1.13% (active) in [1]; -3.69% (active) in test [2]; 66.9% in [3]; 55.8% in test [4]; 40.9% in test [5]; 50.2% in test [6]. The growth in test [7] was 63.5%; in test [8], -10.7% (active); in [9], 39.2%; in [10], 37.5%; in [11], 55.8%; in [12], 39.7%. The growth in test [13] was 35.3%; in [14], 24.2%; in [15] it was 26.8%; in [16] it was 23.3%; in [17], 36.7%; in [18], 18.4%. The growth in test [19] is 13.3%.
As for `CCCNC(=O)Oc1ccc(/C(=C(/C)Cc2ccc(OC)cc2)c2ccc(OCCN3CCCCC3)cc2)cc1`, the growth in test [1] was 50.2%; in test [2], 28.9%; in test [3] it was 63.6%; in test [4], 94.1%; in test [5] it was 69.9%; in test [6], 77%. In addition, the growth is 78.2% in [7]; 97.5% in test [8]; 84.8% in test [9]; 100% in [10]; 99.5% in test [11]; 76.6% in test [12]. Besides, the growth in [13] was 84.9%; in [14], 60.8%; in [15] it was 81.1%; in [16], 102%; in test [18], 70.8%; in test [19] it was 70.9%.
Consider `CC(=O)OCC(=O)[C@@]1(O)[C@H](C)C[C@H]2[C@@H]3C=C(C)C4=Cc5c(cnn5-c5ccc(F)cc5)C[C@]4(C)[C@H]3[C@@H](O)C[C@@]21C`, for which the growth was -11.1% (active) in test [1]; -43.4% (active) in test [2]; 6.75% (active) in test [3]; 25.9% in test [4]; 9.65% (active) in test [5]; 12% in test [6]. For the same molecule, the growth is -47.3% (active) in test [7]; -9.5% (active) in test [8]; 1.77% (active) in test [9]; 34.5% in test [10]; 22.5% in test [11]; 28.5% in test [12]. Besides, the growth in test [13] is 40.5%; in [14], 3.92% (active); in [15] it was 19.7%; in [16] it was 13.5%; in test [18], 6.74% (active); in [19], 1.22% (active).
